Results taken from the supplement of paper PMC9844399.

system: HeLa; assay: MALAT1 nuclear FISH intensity, robust Z-score vs DMSO; higher = more nuclear MALAT1 lncRNA, active = -3 or less; conditions: 10 µM; 6 h
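Also: High-content confocal imaging of branched-DNA amplified FISH in 384-well plates, Hoechst-defined nuclei, score is well value minus plate DMSO median over DMSO robust SD, four wells per compound.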

Compound	MALAT1 nuclear FISH intensity
CC(C)N(CCC(C(N)=O)(c1ccccc1)c1ccccn1)C(C)C (stereo unspecified) [Disopyramide]	-1.18 (inactive)
CCCCC[C@@H](/C=C/C=C\C/C=C\C/C=C\CCCC(=O)O)OO	0.175 (inactive)
NC1CCc2cc(O)c(O)cc2C1 (stereo unspecified)	-1.61 (inactive)
N#Cc1nn(-c2c(Cl)cc(C(F)(F)F)cc2Cl)c(N)c1[S+]([O-])C(F)(F)F (stereo unspecified) [Fipronil]	0.909 (inactive)
C=C1[C@@H](C)[C@H]2[C@H](Cc3ccccc3)NC(=O)[C@]23OC(=O)/C=C/[C@H](O)CCC[C@@H](C)C/C=C/[C@H]3[C@@H]1O [Cytochalasin B from Drechslera dematioidea]	1.6 (inactive)
CCCCC[C@@H](/C=C/C=C\CCCCCCCC(=O)O)OO	-0.00896 (inactive)
CC1(C)C(C=C(Cl)Cl)C1C(=O)OC(C#N)c1cccc(Oc2ccccc2)c1 (stereo unspecified) [Cypermethrin]	-0.385 (inactive)
O=C1C=CC(=O)c2c(O)cccc21 [Juglone]	-0.877 (inactive)
NCC1(CC(=O)O)CCCCC1 [Gabapentin]	0.161 (inactive)
NCC(CC(=O)O)c1ccc(Cl)cc1 (stereo unspecified)	-0.547 (inactive)
CC[C@@H]1/C=C/C=C/C[C@H](C)[C@H](O)[C@](C)(O)C(=O)[C@H](C)[C@@H](O)[C@H](C)C(=O)[C@H](C)[C@@H](O)[C@H](C)/C=C/C(=O)O[C@H]2[C@@H](C)[C@@H](CC1)O[C@@]1(CC[C@@H](C)[C@@H](C[C@H](C)O)O1)[C@@H]2C [Oligomycin A]	-1.38 (inactive)
